Measured values published in PubChem BioAssay (EPA / NIEHS).
Values joined by “and” are separate entries in the source; they are usually repeats but may differ in a detail not shown here. Equal values may be shown once. Records with an inconclusive call do not appear. Active and inactive are the calls of the source. Rule for the calls, unless noted: active = hit-call score of the fitted dose curve at least 0.9, where 1 is the maximum; inconclusive = response in the unintended direction; inactive = score below 0.9.

Columns and labels:
[1] = target: Cellular tumor antigen p53 (Homo sapiens) (UniProt P04637); test: TOX21_p53_BLA_p2_ratio: Tox21 HCT-116 p53 Agonism Beta-lactamase Assay, Ratio, Phase 2 (AID 2283592)
Chain of Cellular tumor antigen p53 (Homo sapiens) (P04637 whole entry, looked up): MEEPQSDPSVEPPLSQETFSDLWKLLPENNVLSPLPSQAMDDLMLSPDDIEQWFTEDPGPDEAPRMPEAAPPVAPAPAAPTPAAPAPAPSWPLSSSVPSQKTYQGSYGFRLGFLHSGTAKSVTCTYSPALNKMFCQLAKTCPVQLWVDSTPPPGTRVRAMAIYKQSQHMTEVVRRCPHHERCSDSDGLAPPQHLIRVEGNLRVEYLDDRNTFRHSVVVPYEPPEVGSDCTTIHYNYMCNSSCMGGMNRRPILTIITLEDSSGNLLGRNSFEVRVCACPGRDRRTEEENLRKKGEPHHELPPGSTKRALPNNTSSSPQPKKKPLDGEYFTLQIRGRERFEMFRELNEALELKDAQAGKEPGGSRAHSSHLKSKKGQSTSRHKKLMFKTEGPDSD
In short: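 In this cell-based reporter format, HCT116 cells were dosed with chemicals delivered from DMSO by 217-fold dilution and incubated 16 h at 37C. Emission at 460 and 530 nm after 2 h CCF4-AM loading provided the ratio, fitted upward versus DMSO.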

[2] = TOX21_p53_BLA_p3_viability: Viability Assessment in the Tox21 HCT-116 p53 Agonism Beta-lactamase Assay, Phase 3 (AID 2283593);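 note: cells exposed to compound for 16 h before reading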
In short: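 Cellular ATP was quantified by CellTiter-Glo luminescence, read after 30 min at room temperature. Beforehand, HCT116 cells (4000/well) received compound 5 h post-seeding, 217-fold diluted from DMSO, then incubated 16 h at 37C.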

[3] = target: Cellular tumor antigen p53 (Homo sapiens) (UniProt P04637); test: TOX21_p53_BLA_p3_ratio: Tox21 HCT-116 p53 Agonism Beta-lactamase Assay, Ratio, Phase 3 (AID 2283596)
In short: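 HCT116 p53-bla cells (4000/well) given compound in DMSO (217-fold dilution) after 5 h, incubated 16 h at 37C. CCF4-AM substrate 2 h at room temperature; 460/530 nm emission ratio, gain fitted against DMSO.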

[4] = TOX21_p53_BLA_p4_viability: Viability Assessment in the Tox21 HCT-116 p53 Agonism Beta-lactamase Assay, Phase 4 (AID 2283597);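 note: hits lower the luminescence signal meaning cytotoxicity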
In short: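 We seeded HCT116 p53 reporter cells at 4000/well and waited 5 h. We then added compounds in DMSO at a 217-fold dilution and incubated for 16 h. Viability was read as CellTiter-Glo luminescence after 30 min at RT.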

[5] = TOX21_p53_BLA_p5_viability: Viability Assessment in the Tox21 HCT-116 p53 Agonism Beta-lactamase Assay, Phase 5 (AID 2283600)
In short: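 Compounds, pinned from DMSO at 217-fold dilution, were left on the cells for 16 h. The viability endpoint was ATP content measured by CellTiter-Glo luminescence, where falling signal reflects cytotoxicity.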

[6] = target: Cellular tumor antigen p53 (Homo sapiens) (UniProt P04637); test: TOX21_p53_BLA_p4_ratio: Tox21 HCT-116 p53 Agonism Beta-lactamase Assay, Ratio, Phase 4 (AID 2283601)
In short: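 Signal is the blue/green (460nm/530nm) ratio of cleaved versus uncleaved CCF4-AM substrate, read after 2 h substrate loading. Cells were HCT116 carrying the p53-responsive beta-lactamase reporter, dosed 16 h at 37C, 5% CO2; CellTiter-Glo measured in parallel.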

[7] = system: zebrafish Androgen Receptor (AR), gene 100005148; test: ATG_zfAR_XSP1: Attagene TRANS-FACTORIAL Multi-Species (XSP1) HepG2 Assay for zebrafish Androgen Receptor (AR) (AID 2283771)
In short: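 HepG2 cells were transiently transfected with a zebrafish AR-GAL4 reporter system and partially stimulated with 3 nM 6-alpha-fluorotestosterone. Reporter mRNA was measured after 24 h dosing by RT-PCR with capillary electrophoresis, and gain-of-signal was fitted relative to DMSO.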

[8] = target: zebrafish Estrogen Receptor (ESR1), esr1 (gene 259252) (UniProt P57717); test: ATG_zfER1_XSP1: Attagene TRANS-FACTORIAL Multi-Species (XSP1) HepG2 Assay for zebrafish Estrogen Receptor (ESR1) (AID 2283772)
Chain of zebrafish Estrogen Receptor (ESR1), esr1 (gene 259252) (P57717 whole entry, looked up, the tested form may be a part): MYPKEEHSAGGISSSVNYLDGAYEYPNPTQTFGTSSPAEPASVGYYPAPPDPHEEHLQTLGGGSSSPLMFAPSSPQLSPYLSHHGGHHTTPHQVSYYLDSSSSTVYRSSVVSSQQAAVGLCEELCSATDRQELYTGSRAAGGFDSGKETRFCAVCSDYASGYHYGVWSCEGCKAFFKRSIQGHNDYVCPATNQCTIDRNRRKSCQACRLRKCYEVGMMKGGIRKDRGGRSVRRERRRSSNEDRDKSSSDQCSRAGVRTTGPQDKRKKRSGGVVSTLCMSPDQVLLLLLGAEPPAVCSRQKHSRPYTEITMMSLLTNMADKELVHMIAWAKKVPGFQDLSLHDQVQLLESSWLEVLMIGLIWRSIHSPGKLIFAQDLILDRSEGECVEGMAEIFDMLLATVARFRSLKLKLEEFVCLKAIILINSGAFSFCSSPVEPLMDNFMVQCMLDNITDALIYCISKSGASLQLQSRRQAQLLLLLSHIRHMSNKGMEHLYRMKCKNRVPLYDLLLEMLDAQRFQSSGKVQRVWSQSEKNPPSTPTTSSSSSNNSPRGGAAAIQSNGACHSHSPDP
In short: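 Readout: fluorescent reporter mRNA, RT-PCR plus FAM labelling, HpaI digest, capillary electrophoresis; gain-of-signal fit vs DMSO. HepG2, transient multi-reporter TRANS (NR-GAL4 chimera), 24 h chemical exposure, 3 nM 6-alpha-fluorotestosterone co-added.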

[9] = system: zebrafish Estrogen Receptor (ESR2B), gene 317733; test: ATG_zfER2b_XSP1: Attagene TRANS-FACTORIAL Multi-Species (XSP1) HepG2 Assay for zebrafish Estrogen Receptor (ESR2B) (AID 2283773)
In short: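 Gain-of-signal endpoint relative to DMSO: reporter transcript levels quantified by RT-PCR and capillary electrophoresis after 24 h compound exposure of HepG2 cells expressing a zebrafish ER2b-Gal4 chimera.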

[10] = system: frog Estrogen Receptor (ESR2), gene 100174814; test: ATG_frER2_XSP1: Attagene TRANS-FACTORIAL Multi-Species (XSP1) HepG2 Assay for frog Estrogen Receptor (ESR2) (AID 2283774)
In short: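 Transactivation of an exogenous receptor-Gal4 fusion is tracked in transfected HepG2 cells via induced reporter transcript levels. After 24 h treatment, RT-PCR with capillary electrophoresis quantifies signal gain over DMSO.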

[11] = ACEA_AR_antagonist_AUC_viability: ACEA Biosciences xCELLigence Real-Time Cell Analysis on Androgen Receptor Antagonism for Viability (AID 2283776);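 note: 22Rv1 human prostate cancer cells growing on impedance electrode plates; area under impedance growth curve at 80 h after dosing as viability; hits lower the growth signal relative to DMSO meaning cytotoxicity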
In short: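 Real-time electrical impedance tracks 22Rv1 proliferation after continuous compound exposure (top 100 uM final, 1:4 steps, 8 concentrations). The 80 h area-under-curve serves as the cytotoxicity readout relative to DMSO.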

[12] = system: frog Estrogen Receptor (ESR1), gene 398734; test: ATG_frER1_XSP1: Attagene TRANS-FACTORIAL Multi-Species (XSP1) HepG2 Assay for frog Estrogen Receptor (ESR1) (AID 2283777)
In short: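 Human hepatoma HepG2 cells carried transiently transfected multiplexed Gal4-driven reporters and were exposed to test chemicals for 24 hours. Transcripts were quantified by fluorescent RT-PCR with capillary electrophoresis, referenced to DMSO.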

[13] = system: zebrafish Estrogen Receptor (ESR2A), gene 317734; test: ATG_zfER2a_XSP1: Attagene TRANS-FACTORIAL Multi-Species (XSP1) HepG2 Assay for zebrafish Estrogen Receptor (ESR2A) (AID 2283778)
In short: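 Cells were transfected, dosed for 24 h, then total RNA was isolated. After oligo(dT) reverse transcription, reporter sequences were amplified, FAM-labelled by primer extension, digested with HpaI and sized by capillary electrophoresis; DMSO served as baseline.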

[14] = target: chicken Estrogen Receptor (ESR1), ESR1 (gene 396099) (UniProt P06212); test: ATG_chERa_XSP1: Attagene TRANS-FACTORIAL Multi-Species (XSP1) HepG2 Assay for chicken Estrogen Receptor (ESR1) (AID 2283779)
Chain of chicken Estrogen Receptor (ESR1), ESR1 (gene 396099) (P06212 whole entry, looked up, the tested form may be a part): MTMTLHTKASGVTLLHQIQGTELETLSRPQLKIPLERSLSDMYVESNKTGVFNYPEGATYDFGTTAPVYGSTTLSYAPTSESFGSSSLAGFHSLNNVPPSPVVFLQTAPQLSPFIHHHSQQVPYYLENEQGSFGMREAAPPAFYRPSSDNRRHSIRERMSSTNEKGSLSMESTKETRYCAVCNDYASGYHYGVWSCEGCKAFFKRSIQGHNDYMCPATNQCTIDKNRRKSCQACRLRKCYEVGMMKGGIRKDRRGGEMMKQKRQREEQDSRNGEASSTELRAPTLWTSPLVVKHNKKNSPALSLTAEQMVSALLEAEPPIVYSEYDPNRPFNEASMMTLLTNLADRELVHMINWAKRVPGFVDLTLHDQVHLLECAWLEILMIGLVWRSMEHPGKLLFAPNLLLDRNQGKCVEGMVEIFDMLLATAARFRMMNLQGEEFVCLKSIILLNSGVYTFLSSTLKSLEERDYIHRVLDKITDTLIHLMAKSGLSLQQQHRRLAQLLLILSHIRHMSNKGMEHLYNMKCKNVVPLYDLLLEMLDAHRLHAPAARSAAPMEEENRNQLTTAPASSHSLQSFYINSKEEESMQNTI
In short: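 Human liver HepG2, transient MRTU transfection (NR-Gal4 chimeras, GAL4-UAS reporters); 24 h compound exposure; 3 nM 6-alpha-fluorotestosterone in medium. Total RNA → RT-PCR → 6-FAM primer extension → HpaI → CE. Positive direction vs DMSO baseline.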

[15] = target: Estrogen receptor (Homo sapiens) (UniProt P03372); test: ATG_hERa_XSP1: Attagene TRANS-FACTORIAL Multi-Species (XSP1) HepG2 Assay for human Estrogen Receptor (ESR1) (AID 2283780)
Chain of Estrogen receptor (Homo sapiens) (P03372 whole entry, looked up, the tested form may be a part): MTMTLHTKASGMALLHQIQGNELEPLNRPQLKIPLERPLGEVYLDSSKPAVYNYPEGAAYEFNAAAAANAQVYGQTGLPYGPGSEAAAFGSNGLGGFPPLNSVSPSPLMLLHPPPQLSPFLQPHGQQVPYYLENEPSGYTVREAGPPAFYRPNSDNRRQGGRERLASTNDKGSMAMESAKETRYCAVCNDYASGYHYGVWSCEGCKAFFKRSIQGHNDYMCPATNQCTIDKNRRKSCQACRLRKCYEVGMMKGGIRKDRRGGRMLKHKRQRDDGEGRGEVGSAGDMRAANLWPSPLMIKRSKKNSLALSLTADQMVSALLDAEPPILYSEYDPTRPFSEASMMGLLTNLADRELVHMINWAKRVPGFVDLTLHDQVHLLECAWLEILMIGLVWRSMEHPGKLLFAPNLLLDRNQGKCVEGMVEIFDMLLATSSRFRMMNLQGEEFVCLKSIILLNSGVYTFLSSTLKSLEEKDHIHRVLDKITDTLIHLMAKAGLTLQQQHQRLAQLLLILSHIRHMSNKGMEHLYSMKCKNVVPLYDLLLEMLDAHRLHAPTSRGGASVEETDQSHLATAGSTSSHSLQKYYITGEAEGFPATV
In short: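 HepG2 cells transiently transfected with GAL4-UAS reporter units and chimeric NR-Gal4 constructs; 24 h after dosing, reporter mRNA quantified by RT-PCR and capillary electrophoresis. Medium contained 3 nM 6-alpha-fluorotestosterone; activity fitted as gain-of-signal versus DMSO.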

[16] = CEETOX_H295R_MTT_cell_viability: Viability Assessment in the CeeTox HT-H295R MTT Assay (AID 2283718; active = hit-call score of the fitted dose curve at least 0.9, where 1 is the maximum; inactive = score below 0.9;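 for AC50: curve fitted both ways so AC50 may mark viability loss or gain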)
In short: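 MTT reduction (0.5 mg/ml, 4 h at 37 C; absorbance at 570 and 650 nm) gave viability as background-corrected percent change versus controls. H295R cells had 48 h forskolin (10 uM) prestimulation, then 48 h chemical exposure at 0.1% DMSO.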

[17] = ACEA_AR_agonist_AUC_viability: ACEA Biosciences xCELLigence Real-Time Cell Analysis on Androgen Receptor Agonism for Viability (AID 2283775)
In short: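 Read-out is area under the impedance curve at 80 h post-dose in 22Rv1 cells, with DMSO as baseline and signal loss taken as reduced viability. Compounds ran in duplicate from 100 uM final.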

[18] = system: Thyroperoxidase (TPO), gene 54314; test: CCTE_Simmons_AUR_rTPO: CCTE's Amplex UltraRed Assay for Thyroperoxidase (TPO) Inhibition, Simmons Lab (AID 2283662);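 note: potency for loss of signal meaning inhibition of peroxidase activity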
In short: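 Rat thyroid microsomal TPO + 25 uM AUR in 200 mM K phosphate; cpd 5 nM–87.5 uM [final], 8 conc, 0.5% DMSO; 300 uM H2O2 starts rxn; 37C dark 30 min; endpoint FI 544/590 nm; n=3.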

[19] = CCTE_Simmons_CellTiterGLO_HEK293T: Viability Assessment in CCTE's Assays for Thyroperoxidase (TPO) Inhibition, Simmons Lab (AID 2283665);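 for AC50: cells exposed to compound for 24 h before readout; actives reduce ATP signal below DMSO vehicle meaning cytotoxicity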
In short: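 HEK293T cells in DMEM with 1% FBS were dosed with 8 concentrations (5 nM–87.5 uM final, 0.5% DMSO) for 24 hr at 37C; ATP content was read by CellTiter-Glo luminescence, loss-of-signal versus DMSO, three biological replicates.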

[20] = target: Luciferin 4-monooxygenase (Photinus pyralis) (UniProt P08659); test: CCTE_Simmons_QuantiLum_inhib_2: CCTE's Firefly Luciferase Inhibition Assay, Simmons Lab (AID 2283767);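 for AC50: potency for inhibitors that lower luciferase luminescence relative to DMSO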
Chain of Luciferin 4-monooxygenase (Photinus pyralis) (P08659 whole entry, looked up): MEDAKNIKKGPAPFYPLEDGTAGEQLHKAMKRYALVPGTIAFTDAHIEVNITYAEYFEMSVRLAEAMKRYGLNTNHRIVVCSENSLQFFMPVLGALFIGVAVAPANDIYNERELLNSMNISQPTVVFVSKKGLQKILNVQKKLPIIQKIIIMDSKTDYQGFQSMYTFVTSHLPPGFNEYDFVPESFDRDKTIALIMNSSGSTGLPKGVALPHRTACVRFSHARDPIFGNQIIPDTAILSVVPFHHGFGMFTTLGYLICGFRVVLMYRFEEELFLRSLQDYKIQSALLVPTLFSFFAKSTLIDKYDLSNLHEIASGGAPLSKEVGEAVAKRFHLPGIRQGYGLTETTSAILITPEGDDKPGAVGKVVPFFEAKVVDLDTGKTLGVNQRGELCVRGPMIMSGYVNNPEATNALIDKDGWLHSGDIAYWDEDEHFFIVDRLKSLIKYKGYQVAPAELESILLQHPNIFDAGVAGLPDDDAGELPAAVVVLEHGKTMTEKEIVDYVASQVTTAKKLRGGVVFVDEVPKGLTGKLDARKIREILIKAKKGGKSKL
In short: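 Recombinant firefly luciferase (5 ng/well, 200 mM potassium phosphate with 1 mg/ml BSA) was exposed to 8 concentrations from 5 nM to 87.5 uM (final, 0.5% DMSO) for 30 min at 37C in the dark. Loss of luminescence versus DMSO was read after injecting D-luciferin/ATP-analogue reagent.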

Measured: AC50

Cc1ccc(S(=O)(=O)NCl)cc1
inactive: [1] | [2] | [3] | [4] | [5] | [6]

CCN(CC)c1ccc2c(C)cc(=O)oc2c1
active: [1] 36.8 µM and 44.9 µM | [3] 40.9 µM and 38.6 µM | [6] 41.6 µM and 36 µM
inactive: [2] | [4] | [5]

C(=C(c1ccccc1)c1ccccc1)c1ccccc1
inactive: [1] | [2] | [4] | [5] | [7] | [11] | [12] | [13]
active: [8] 0.272 µM | [9] 0.0504 µM | [10] 0.0249 µM | [14] 0.198 µM | [15] 0.0336 µM

CC/C=C\CCOC(=O)c1ccccc1
inactive: [1] | [3] | [4] | [6]

CC(=O)Nc1ccc(N=Nc2cc(C)ccc2O)cc1
inactive: [16]

CC(C)OC(=O)c1ccccc1C(=O)OC(C)C
inactive: [16] | [17] | [11]

CC/C=C\CCOC(C)=O
inactive: [2] | [3] | [6] | [17] | [11]

c1ccc(B(c2ccccc2)c2ccccc2)cc1
inactive: [2] | [4] | [5] | [6] | [17] | [11]
active: [18] 29.2 µM | [19] 90.1 µM | [16] 50 µM | [20] 53.8 µM

CC(CCl)OP(=O)(OC(C)CCl)OC(C)CCl (stereo not drawn)
inactive: [2] | [3] | [4] | [5] | [6] | [17] | [11]

Cc1cccc(N(C)C)c1
inactive: [16]

Nc1ccc(Oc2cccc(Oc3ccc(N)cc3)c2)cc1
inactive: [16]

CCN(Cc1cccc(S(=O)(=O)O)c1)c1ccc(C(=C2C=CC(=[N+](CC)Cc3cccc(S(=O)(=O)O)c3)C=C2)c2ccc(O)cc2S(=O)(=O)[O-])cc1
active: [18] 19.1 µM | [19] 7.74 µM | [20] 3.86 µM

CC(Cc1ccc(O)c(O)c1)C(C)Cc1ccc(O)c(O)c1 (stereo not drawn)
inactive: [5] | [17] | [11]
active: [2] 86.7 µM | [3] 75.1 µM | [4] 46.1 µM | [6] 75.5 µM | [18] 0.55 µM | [19] 87 µM | [16] 37.4 µM | [20] 16.1 µM

FC(F)(F)C(F)(F)C(F)(F)C(F)(F)CCI
inactive: [3] | [5] | [6]

Cc1cc(C)cc(O)c1
inactive: [1] | [3] | [6] | [11]

CCCCCCCOC(=O)c1ccccc1C(=O)OCCCCCCC
inactive: [16]

CCCCCCS
inactive: [16]

CCCCCCC(C)OC(=O)CCCCC(=O)OC(C)CCCCCC (stereo not drawn)
inactive: [11]

CCCCC(CC)COP(=O)(O)OCC(CC)CCCC (stereo not drawn)
inactive: [11]

CCC(=O)OCCc1ccccc1
inactive: [1] | [3] | [5] | [6]

CCCCOc1ccc(N)cc1
inactive: [1] | [3] | [4] | [5] | [19] | [20]
active: [18] 0.869 µM

CN(C)Cc1ccccc1O
inactive: [1] | [4] | [5] | [6] | [11]

O=C(OCCOCCOCCOC(=O)c1ccccc1)c1ccccc1
active: [11] 0.195 µM
inactive: [1] | [5] | [6]

[Co]
inactive: [17]
